Counter-ions that a name gives are not always drawn.

The values that follow come from the supplement of paper PMC10127200.

The test system of this experiment is OVCAR4. The experiment is described as follows: Euclidean distance of Cell Painting phenotypic profile (signed KS, 77 features) to DMSO centroid (dimensionless distance); 5 or 10 uM (library dependent); higher = stronger phenotypic change vs DMSO (phenoactivity). Particulars: 48 h. In a few lines:
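Five cancer lines, together with a healthy fibroblast line, received library compounds for 48 h at a library-dependent 10 or 5 uM and 0.1% DMSO final. Harmony then derived 77 features from confocal 20X images (9 fields/well) of the stained cells, scoring each as a signed Kolmogorov-Smirnov statistic against same-plate vehicle wells. After plate-position correction, correlation weighting and replicate averaging at the top dose, phenoactivity was taken as each profile's Euclidean distance to the median vehicle profile.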
`CCOC(=O)N1CCC(=C2c3ccc(Cl)cc3CCc3cccnc32)CC1` [Loratadine] came in with an Euclidean distance of 1.1.

As for `COc1ccc2c(c1)c(CC(=O)O)c(C)n2C(=O)c1ccc(Cl)cc1` [Indomethacin], the Euclidean distance was 1.2. With `NC(=O)N1c2ccccc2CC(=O)c2ccccc21` [Oxcarbazepine] the figure was 1.57; with `CC(C)CCCC(C)N` (stereo not drawn) [Octodrine (2-Amino-6-methylheptan)], 1.4; with `CN(C)C(=O)COC(=O)Cc1ccc(OC(=O)c2ccc(NC(=N)N)cc2)cc1` [Camostat Mesilate], 1.71. The value for `C[C@]12CC[C@@H]3c4ccc(O)cc4CC[C@H]3[C@@H]1CCC2=O` [Estrone] was 0.764.

`Cc1ccnc(NS(=O)(=O)c2ccc(N)cc2)n1` [Sulfamerazine] registered an Euclidean distance of 1.2. The value for `CCNC(=O)c1[nH]nc(-c2cc(Cl)c(O)cc2O)c1-c1ccc(OC)cc1` was 2.79; that for `CC[C@@H]1C(=O)OC[C@@H]1Cc1cncn1C` [Pilocarpine HCl] was 1.49. The value for `C[C@H]1O[C@@H](n2cc(F)c(=O)[nH]c2=O)[C@H](O)[C@@H]1O` [Doxifluridine] was 1.03; that for `Cc1ccccc1C(=O)Nc1ccc(C(=O)N2CCCC(O)c3cc(Cl)ccc32)c(C)c1` (stereo not drawn) [Tolvaptan] was 0.738. The compound `C[C@@H](N)[C@H]1CC[C@H](C(=O)Nc2ccncc2)CC1` registered an Euclidean distance of 3.15. Regarding `CC(CCc1ccccc1)NCC(O)c1ccc(O)c(C(N)=O)c1` (stereo not drawn) [Labetalol HCl], the Euclidean distance turned out to be 1.22.
